The values that follow come from PubChem BioAssay (NCATS).

Records with an inconclusive call do not appear. Active and inactive are the calls of the source. Calls come from the whole dose curve; as a rule, active = well fitted cell-killing curve with a large enough effect; inconclusive = small, poorly fitted or top-dose-only effect, or effect the other way; inactive = no such curve, though single readings can be large or run the other way.
Potency is the fitted concentration of half-maximal effect.

The nature of the assay: Viability qHTS for spleen associated tyrosine kinase inhibitor (SYKi) naive MV4-11 cells (AID 1963823). Note: nearly all actives have a fitted effect of over 40% in size. The conditions noted are these: MV4-11 AML viability, CellTiter-Glo luminescence, 72 h; series mostly up to 45 µM; viability (% of control): at the top concentration. The method in brief:
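Read-out: CellTiter-Glo luminescence. Exposure: 72 hr, 37 C, 5% CO2, 95% humidity. Cells: MV4-11 without SYK inhibitor history, 500/well, qHTS format.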
Consider `O=C(OC1CN2CCC1CC2)N1CCc2ccccc2C1c1ccccc1` (stereo not given), for which the Potency was 18.4 µM (active).

As for `NC(=O)c1cccc2[nH]c(-c3ccc(C4CCCN4)cc3F)nc12` (stereo not given), the Potency was 13 µM (active). Regarding `Cc1ncc([N+](=O)[O-])n1CC(O)CN1CCOCC1` (stereo not given), the “viability (% of control)” value is 86.3% (inactive). On the same count and under the same terms, under `NC(=O)NS(=O)(=O)c1ccc(Cl)cc1` stands 82.9% (inactive). With `Cc1cc(Nc2cc(C)c(C#N)c(NC(C)CCCC(C)(C)O)n2)n[nH]1` (stereo not given), the Potency was 0.259 µM (active). Still for that read-out and setting: under `CCC(CC)C(=O)OC12C(OC(=O)C(C)C)C(C)C3(O)C(C=C(CO)CC4(O)C(=O)C(C)=CC43)C1C2(C)C` (stereo not given) stands 0.0282 µM (active). `CC(C)(O)c1ccc2c(c1)C(O)C[C@H]1[C@](C)(C(=O)O)CCC[C@]21C` (stereo not given in full): the “viability (% of control)” value is 91.3% (inactive).

Take `C[C@@H]1C[C@H](O)/C=C/[C@H](O)[C@@H](O)CC(=O)O1`: the “viability (% of control)” value was 81.5% (inactive). Turning to `C=C1CC2[C@@]3(C)C=CC(=O)C(C)(C)C3=C(O)C(=O)[C@@]2(C)C2(C(=O)OC)C(=O)C(C)OC(=O)[C@@]12C` (stereo not given in full), the Potency is 10 µM (active).

Turning to `CC(O)CO[C@@H]1O[C@H](CO)[C@@H](O)[C@H](O)[C@H]1O` (stereo not given in full), the “viability (% of control)” value was 71% (inactive). In the case of `CC(C)(C)n1nc(Cc2cccc3ccccc23)c2c(N)ncnc21`, the Potency is 10.3 µM (active). With `COc1cc(-c2cccc(O)c2)cc2c1OCO2`, the “viability (% of control)” value was 66.2% (inactive).

As to `C[C@H]1CC[C@@H]2N(C1)C[C@@H]1[C@H]([C@@H](O)[C@H](O)[C@]3(O)[C@H]1C[C@@]14OC5(O)[C@@H](C[C@@H](O)[C@@H]31)[C@]4(C)CC[C@@H]5O)[C@]2(C)O`, the “viability (% of control)” value is 86% [at 17.3 µM] (inactive).

With `CC1(O)CC(O)C2(O)C=COC(O[C@@H]3O[C@H](CO)[C@@H](O)[C@H](O)[C@H]3O)C12` (stereo not given in full), the “viability (% of control)” value is 81.8% (inactive). On the same count and under the same terms, the value for `Cc1coc2c1CC1OC1(C)CCC1OC1(C)C2` (stereo not given) was 67.5% (inactive); that for `C[C@@H]1CC[C@]2(C(=O)O)CC[C@]3(C)C(=CCC4[C@@]5(C)C[C@@H](O)[C@@H](O)C(C)(C)C5CC[C@]43C)C2[C@]1(C)O` (stereo not given in full) was 70.3% [at 17.3 µM] (inactive).

`CC1(C)CCC(C)(C)c2cc([C@@H](O)C(=O)Nc3ccc(C(=O)O)cc3F)ccc21`: the Potency was 4.11 µM (active). Still for that read-out and setting: under `CCC(C)(NC(=O)C(CCC(N)=O)NC(=O)C1CC(O)CN1C(=O)C(C)(C)NC(=O)C(C)(C)NC(=O)C(CC(C)C)NC(=O)CNC(=O)C(NC(=O)C(C)(C)NC(=O)C(C)(C)NC(=O)C(C)(C)NC(=O)C(Cc1ccccc1)NC(C)=O)C(C)C)C(=O)N1CC(O)CC1C(=O)NC(C)(C)C(=O)NC(CO)Cc1ccccc1` (stereo not given) stands 1.74 µM (active).

For `O=C(/C=C/c1ccc(O)cc1)N[C@@H](Cc1ccc(O)cc1)C(=O)O`, the “viability (% of control)” value is 93.1% (inactive). Turning to `NCCCC[C@H](NC(=O)[C@@H]1Cc2ccccc2CN1C(=O)CCC(=O)c1ccccc1)C(=O)NCC(c1ccccc1)c1ccccc1`, the Potency was 20.6 µM (active). Regarding `COC(=O)/C=C/c1ccc(O[C@@H]2O[C@H](CO)[C@@H](O)[C@H](O)[C@H]2O)cc1`, the “viability (% of control)” value is 64.3% (inactive). Still for that read-out and setting: under `CC(=O)O[C@@]1(C)[C@@H]2CC(=C(C)C)C(=O)C[C@@]2(C)CC[C@H]1OC(=O)C1(C)OC1C` (stereo not given in full) stands 73.1% (inactive). Take `CC1(CO)CCCC2(C)C1C(OC(=O)c1ccccc1)C=C1C(=O)OCC12O` (stereo not given): the Potency was 1.8 µM (active). Same read-out and setting: under `COc1cccc(-c2cn(-c3ccc(CCN4CCC(O)CC4)cc3)c3ncnc(N)c23)c1` stands 2.06 µM (active); under `CC1=CC(=O)C(C(C)C)=C/C1=N/OC(=O)c1ccccc1C`, 5.17 µM (active). Consider `O=C(/C=C/c1c(C(=O)O)[nH]c2cc(Cl)cc(Cl)c12)Nc1ccccc1`, for which the “viability (% of control)” value was 81.6% (inactive). On to `C[C@@H]1O[C@@H](O[C@H]2[C@@H]3C=CO[C@@H](O[C@@H]4O[C@H](CO)[C@@H](O)[C@H](O)[C@H]4O)[C@@H]3[C@@]3(CO)O[C@@H]23)[C@H](O)[C@H](OC(=O)/C=C/c2ccc(O)cc2)[C@H]1OC(=O)/C=C/c1ccc(O)cc1`, for which the “viability (% of control)” value was 90.9% [at 17.3 µM] (inactive).

Consider `COC1=CC(=O)CC(C)C12Oc1cc(OC)cc(O)c1C2=O` (stereo not given), for which the “viability (% of control)” value was 69.4% (inactive). Consider `C=C1C(=O)O[C@@H]2C[C@@]3(C)C[C@@H](O)C[C@H](C)C3=C[C@H]12`, for which the Potency was 5.17 µM (active). On the same count and under the same terms, the value for `C/C1=C\CC(C)(C)/C=C/C/C(C(=O)O)=C/CC1` was 23.1 µM (active).

For the compound `COC(=O)C1=CO[C@@H](O[C@@H]2O[C@H](CO)[C@@H](O)[C@H](O)[C@H]2O)[C@H]2[C@@H]1C=C[C@@]21C=C([C@H](C)O)C(=O)O1`, the “viability (% of control)” value is 95.5% [at 17.3 µM] (inactive). On to `Cc1cc(C)nc(SCC(=O)Nc2ncc(Cc3cccc4ccccc34)s2)n1`, for which the Potency is 7.31 µM (active). On to `C/C=C(\C)C(=O)OC[C@H]1O[C@@H](O[C@H]2[C@@H](O[C@H]3O[C@H](CO)[C@@H](O)[C@H](O)[C@H]3O[C@@H]3O[C@H](CO)[C@@H](O)[C@H](O)[C@H]3O)O[C@H](COC(=O)/C(C)=C/C)[C@@H](O)[C@@H]2O)[C@H](O)[C@@H](O)[C@@H]1O`, for which the viability (% of control) is 81.8% [at 9.25 µM] (inactive). For `CC/C=C/C=C/C1(C)OC(CC(CO)OC)=CC1=O` (stereo not given), the Potency is 20.6 µM (active). For the compound `CC(=O)OC1C(O)C(C)(O)C(/C=C/C(=O)O)C2(C)CCCC(C)(C)C12` (stereo not given), the “viability (% of control)” value was 55.1% (inactive). Consider `CC1=CC2=C(C)C(=O)[C@](C)(O)[C@H](O)C2=CO1`, for which the “viability (% of control)” value is 75.2% (inactive). Take `COc1cc(CCc2ccccc2)c(C(=O)O)c2c1CC(C(C)(C)O)O2` (stereo not given): the “viability (% of control)” value was 84% (inactive). Take `CC1(C)CC[C@]2(C(=O)O[C@@H]3O[C@H](CO)[C@@H](O)[C@H](O)[C@H]3O)CC[C@]3(C)C(=CCC4[C@@]5(C)C[C@@H](O)[C@H](O)[C@@](C)(CO)C5CC[C@]43C)C2C1` (stereo not given in full): the “viability (% of control)” value was 74.2% [at 17.3 µM] (inactive). `C=C1C[C@H](O)[C@@H](O)[C@@]2(C)C1[C@@H](O)[C@H]1OC(=O)C3[C@@H](C)[C@@H](O)[C@H](O)C2[C@]31C` (stereo not given in full): the “viability (% of control)” value is 83.5% (inactive). Same read-out and setting: under `COc1cc(C)c(C(=O)Oc2cc(C)c(C(=O)Oc3cc(C)c(C(=O)NC(C)C(=O)O)c(O)c3)c(O[C@@H]3O[C@H](CO)[C@@H](O)[C@H](O)[C@H]3OC(C)=O)c2)c(OC)c1` (stereo not given in full) stands 63.7% [at 17.3 µM] (inactive).
